Screening results deposited in PubChem by National Center for Advancing Translational Sciences (NCATS).
PLK1 PBD inh – PLK1 (human) polo-box domain binding inhibition; hit rate 2.8% among 360,000; Plk1 PBD binding of FITC phosphopeptide, fluorescence polarization; Potency, µM, inactives show max response, negative = inhibition, hits mostly inhibitors; AID 720504; also: series mostly up to about 57 µM; % is scaled to controls: 0 for no effect and ±100 for the full control effect; nearly all actives have a fitted effect of over 65% in size
HP1b binding inh – inhibitors of HP1-beta chromodomain binding to methylated histone tails; hit rate 0.56% among 390,000; P83916; AlphaScreen HP1-beta / biotin-H3K9me3 peptide binding; AID 540317; Potency, µM (titrated, usually from 114 µM), inactives show at the highest dose activity change, negative = inhibition, actives largely listed as inhibitors; also: nearly all actives have a fitted effect of over 70% in size
Target sequence (P83916 whole entry, looked up): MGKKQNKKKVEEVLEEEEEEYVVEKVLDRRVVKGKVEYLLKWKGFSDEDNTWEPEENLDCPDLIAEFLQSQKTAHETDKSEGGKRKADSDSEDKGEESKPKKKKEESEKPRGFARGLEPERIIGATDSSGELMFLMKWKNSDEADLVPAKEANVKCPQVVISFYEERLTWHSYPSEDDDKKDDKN
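AlphaScreen: HP1-beta (50 nM) preformed 30 min with biotin-H3(1-18)K9me3 peptide (50 nM) in PBS pH 7.4, 0.01% Tween-20. Compound added for 30 min at RT, then streptavidin donor/nickel chelate acceptor beads (10 ug/mL) for 30 min.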
G9a block – G9a (human) methyltransferase inhibition; hit rate 8.8% among 350,000; Potency, µM (series often up to 102 µM), without a hit: at the highest dose activity, negative = inhibition, usual class: inhibitors; Q96KQ7; G9a H3K9 monomethylation, AlphaScreen, 2 h; also: % is scaled to controls: 0 for no effect and ±100 for the full control effect; nearly all actives have a fitted effect of over 75% in size
Target sequence (Q96KQ7 913-1193 limits assumed): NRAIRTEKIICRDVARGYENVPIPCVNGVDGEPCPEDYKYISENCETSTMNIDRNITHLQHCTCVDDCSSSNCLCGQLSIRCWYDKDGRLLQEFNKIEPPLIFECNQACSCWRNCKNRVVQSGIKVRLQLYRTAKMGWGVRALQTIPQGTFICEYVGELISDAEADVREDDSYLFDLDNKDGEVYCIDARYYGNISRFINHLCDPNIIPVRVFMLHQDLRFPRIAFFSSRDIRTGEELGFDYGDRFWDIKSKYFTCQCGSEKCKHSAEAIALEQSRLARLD
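Readings reflect AlphaScreen signal from monomethyl-H3K9 antibody detection. HMT at 20 nM; substrate b-H3K9 500 nM; cofactor SAM 20 uM; 2 h RT reaction; compounds tested as titrations in qHTS with 15 min preincubation.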
BAZ2B block – BAZ2B (human) inhibition; Q9UIF8; AlphaScreen BAZ2B-H3K14Ac peptide displacement; Potency, µM (titrated, usually from 114 µM), for inactives: at the top dose activity change, negative = inhibition, most hits filed as inhibitors; hit rate 4.4% among 360,000; also: % is scaled to controls: 0 for no effect and ±100 for the full control effect; nearly all actives have a fitted effect of over 60% in size
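Inhibition is scored as reduced AlphaScreen emission. The BAZ2B/b-H3(5-23)K14Ac complex (50 nM each) in PBS pH 7.4, 0.01% Tween-20 meets compound (up to 110 uM) for 30 min at RT before bead addition.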
JMJD2A Tudor – JMJD2A Tudor domain (human) inhibition | O75164 | AlphaScreen JMJD2A-Tudor / H3K4me3 peptide binding | hit rate 4.4% among 390,000 | Potency, µM (highest dose often 114 µM), for inactives: at the highest dose activity change, negative = inhibition, most hits filed as inhibitors | AID 504339; also: % is scaled to controls: 0 for no effect and ±100 for the full control effect; nearly all actives have a fitted effect of over 50% in size
Sfp inh – Sfp phosphopantetheinyl transferase inhibition | Q9F4F7 | Biochemical Sfp PPTase activity, qHTS | Potency, µM, inactives show largest response in the series, negative = inhibition, hits mostly inhibitors | hit rate 3.5% among 310,000;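 also: the enzyme is Sfp with the accession as filed and its product quenches rhodamine fluorescence; 0% = enzyme reaction without inhibitor and -100% = no enzyme wells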
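Step 1, compound plus 15 nM Sfp-PPTase, 15 min, room temperature. Step 2, add rhodamine-CoA (5 uM) and BHQ-2-YbbR (12.5 uM). Step 3, read 525/598 nm fluorescence at 0 and 30 min.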
Active calls of the source: *; i = inactive; ? = inconclusive; nt = not tested or not shown; [ ] = dose if it differs, or a comment. In the library only some 12% were active in any assay of this set; here they are far more common. Calls follow the shape of the dose curve; as a rule, active = well fitted curve in the direction sought with a large enough effect; inconclusive = small, poorly fitted or top-dose-only effect, or another doubt; inactive = no such curve, though single readings can be large; an effect the other way counts as inactive or inconclusive. Potency is read from the fitted curve at half-maximal effect.

SMILES	PLK1 PBD inh	HP1b binding inh	G9a block	BAZ2B block	JMJD2A Tudor	Sfp inh
O=C(c1ccc(Cl)cc1)c1ccccc1C(=O)N1CCOCC1	-6%	20%	7%	10%	-12%	12%
CCc1ccc(OC)c(S(=O)(=O)NCc2cccs2)c1	-6%	53%	1%[12.7 µM]	-4%	-8%	nt
N=C(N)n1c(N)nc2ccccc2c1=O	-1%	24%	0%	9%	2%	-9%
CN1CCN(c2ccc(NC(=O)c3ccccc3Br)cc2)CC1	1%	23%	?	-14%	-15%	14%
CC(C)[C@H](NC(=O)[C@H](CCCCN)NC(=O)[C@@H](NC(=O)[C@@H]1CCCN1C(=O)[C@H](CCCN=C(N)N)NC(=O)[C@H](CCCN=C(N)N)NC(=O)[C@H](CCCCN)NC(=O)[C@H](CCCCN)NC(=O)CNC(=O)[C@@H](NC(=O)[C@@H]1CCCN1C(=O)[C@@H](N)CCCCN)C(C)C)C(C)C)C(=O)N[C@@H](Cc1ccc(O)cc1)C(=O)N1CCC[C@H]1C(=O)O	nt	nt	nt	nt	nt	0%
Cc1cc(-c2cc(NC=O)c3ncc(-c4cccc(C(=O)NCCN(C)C)c4)n3c2)cc(C)c1O	-10%	nt	nt	nt	nt	nt
CC12CCC(O)CC1=CCC1C2CCC2(C)C1CCC21CCC(=O)O1 (stereo not given)	0%	1%	15%[59 µM]	10%	-13%	0%
CCc1noc(C)c1C(=O)NNC(=O)c1cc(OC)cc(OC)c1	3%	45%	-25%[2.33 µM]	2%	6%	nt
COc1ccc(N2CCN(CCCNC(=O)C3CCC(CNc4nc(=S)[nH]c5ccccc45)CC3)CC2)cc1 (stereo not given)	-9%	6%	?	?	-25%	12%
Cc1ccc(-c2nnn(CC(=O)N(c3cccc(O)c3)C(C(=O)NC(C)(C)C)c3cccs3)n2)o1 (stereo not given)	-9%	5%	45µM*	1%	-20%	4%
COc1ccc(CNC(=O)c2cnc3n(c2=O)CCS3)cc1	-12%	38%	45µM*	7%	-11%	8%
CCN(CC)c1ncnc2c1ncn2[C@H]1CN(C2CCCC2)C[C@@H](CO)O1	2%	nt	nt	nt	nt	nt
Cc1cc(NC(=O)COC(=O)c2ccc([N+](=O)[O-])cc2Cl)no1	-2%	10%	1%[12.7 µM]	10%	-14%	nt
Cc1ccc(NC(=O)CN2CCc3ccccc3C2)cc1S(=O)(=O)N1CCOCC1	1%	11%	-6%[59 µM]	-33%	-14%	5%
CCOc1ccc(OCC)c(NC(=O)CN2CCN(C(=O)c3ccco3)CC2)c1	21µM*	-25%	-8%[12.7 µM]	8%	-2%[11.4 µM]	13%
CCCc1nn2c(=O)cc(COC(=O)c3ccc4c(c3)OCO4)nc2s1	nt	-15%	1%[59 µM]	-15%	-21%	nt
CCOC(=O)/C(=C\c1ccccc1)C(=O)CCN1CCOCC1	6.7µM*	-21%	nt	nt	-22%	nt
CCn1c(=S)[nH]c2cc(C(=O)O)ccc21	nt	nt	45µM*	-12%	nt	?
O=C1C=C(O)c2cccc3cccc1c23	-17%	19%	13%[0.501 µM]	-2%	-33%	-4%
COC(=O)c1ccccc1NC(=O)CSc1nc(N)cc(=O)[nH]1	4%	?	50µM*	56µM*	?	6%
Cc1c(C(=O)N2CCCCC2)c(S(=O)(=O)NCc2ccc(Cl)cc2)c(C)n1C	24µM*	-8%	1%	?	-36%	11%
CCCCNC(=S)NCCCc1cnc[nH]1	nt	nt	nt	nt	-18%	nt
CCCC[C@@H]1C[C@H]1C(NC(=O)Cc1ccccc1)c1ccc(-c2ccccc2)cc1 (stereo not given in full)	nt	nt	nt	nt	nt	18%
COC(=O)[C@]12CCCCC=C1N(Cc1ccc3c(c1)OCO3)C(=O)[C@H](CC(=O)N1CCC(c3ccccc3)CC1)C2	-2%	nt	nt	nt	nt	nt
Oc1ccc(Nc2nc(-c3cccnc3)cs2)cc1	-9%	-15%	40µM*	?	?	-16%
SMILES	PLK1 PBD inh	HP1b binding inh	G9a block	BAZ2B block	JMJD2A Tudor	Sfp inh
COC(=O)CN1CC(=O)N(c2ccccc2)C1=S	?	-18%	9%[59 µM]	-2%	-10%	-8%
Cc1ccc(NC(=O)c2c(C)nc3ccccn23)cc1C	-15%	20%	21%	-7%	-15%	-15%
O=C(CSc1nnc(C2CC2)n1Cc1ccccc1)c1ccc(S(=O)(=O)N2CCOCC2)cc1	-2%	42%	3.2µM*	1%	-35%	13µM*
O=S(=O)(CCC1CCCCN1)c1ccccc1 (stereo not given)	-1%	19%	3%	0%	1%	13%
COc1cccc(C(=O)/C=C/Nc2ccc(S(=O)(=O)Nc3onc(C)c3C)cc2)c1	0%	19%	?	?	-16%	9%
Cc1ccc(/C=C/C(=O)O)cc1S(=O)(=O)NCc1ccco1	-5%	18%	nt	?	-18%	40µM*
COC(=O)C1CSc2[nH]c(=O)sc2C1c1ccccc1 (stereo not given)	27µM*	?	56µM*	-17%	-30%	45µM*
Cc1sc2ncn(CC(=O)N3CCCC(C)C3)c(=O)c2c1S(=O)(=O)N1CCCCC1 (stereo not given)	-13%	-15%	-4%	5%	-17%	24%
Cc1ccc2nc3c(cc2c1)c(C)nn3-c1ccccc1	4%	i	i	416%	476%	-8%
O=C(NC1CCCCC1)C1CCCN(S(=O)(=O)c2cccc3cccnc23)C1 (stereo not given)	-16%	41%	9%	0%	-6%	12%
COc1ccc(-c2nc3ccccc3c(=O)n2Cc2ccc(CNC(=O)CO)cc2)cc1COc1ccc(NC(C)=O)cc1	nt	nt	nt	nt	79µM*	nt
COC(=O)c1cc2c(n1S(=O)(=O)c1ccc(C)cc1)C(=O)C(=O)c1[nH]cc(C(=O)OCc3ccccc3)c1-2	-6%	?	nt	nt	?	nt
CCOC(=O)CC(=O)CSc1[nH]c(=O)cc(C)c1C#N	-1%	45%	1%[59 µM]	-30%	-16%	50µM*
CCOc1ccccc1CN1CCNC(=O)C1CC(=O)NC1CCCCC1 (stereo not given)	-11%	40%	-5%[0.0925 µM]	-18%	-27%	6%
O=C(Nc1ccc(N2CCCC2)cc1)c1ccc(Cl)cc1Cl	-15%	32%	-36%	-10%	-13%	1%
Cc1cccc(N=Cc2[nH]c3ccc(Br)c(Cl)c3c2O)c1	1%	?	10µM*	-13%	?	-18%
Cc1nc(NCCc2ccccc2)sc1C(=O)N(C)C	19µM*	-17%	25µM*	6%	-4%	?
O=C(COC(=O)c1cccc(F)c1)Nc1ccc(Cl)cn1	1%	29%	nt	nt	-3%	nt
COC(=O)c1c(NC(=O)CN(C)CC(=O)Nc2ccc(C)cc2)sc2c1CCC(C)C2 (stereo not given)	4%	31%	-12%[59 µM]	-1%	-8%	nt
Cc1ccc(NC(=O)C2C3C=CC(O3)C2C(=O)O)cc1C (stereo not given)	4%	33%	3%[0.501 µM]	89µM*	-10%	16%
